# Results published in PubChem BioAssay (NCATS).
# Values joined by “and” are separate entries in the source; they are usually repeats but may differ in a detail not shown here. Identical values can stand only once. Results filed as inconclusive are left out. A call without a number means that no potency is given here. A number with no mark means an inactive call. Active and inactive are the calls of the source. The call rests on the fitted dose curve; in most records, active means well fitted inhibition curve with a large enough effect; inconclusive means small, poorly fitted or top-dose-only effect; inactive means flat fitted curve, though single readings scatter.
# Columns and labels:
# CRL-7250 = normal cell line; experiment: Cytotoxic Profiling of Annotated Libraries Using Quantitative High-Throughput Screening (AID 1296008); conditions: Five cell lines viability, CellTiter-Glo ATP luminescence, 48-72 h; max response: active compounds read low; further: potency means the concentration at half of the fitted maximal effect
# Summary of the method: (§1)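 Cells exposed to compounds for 48 or 72 hr at 37 degrees Celsius. Viability read as ATP-coupled luminescence with CellTiter-Glo after 10 min at room temperature.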
# HEK293 = experiment: as above; conditions: Five cell lines viability, CellTiter-Glo ATP luminescence, 48-72 h; max response: active compounds read low
# Summary of the method: as §1
# HaCat [1] = experiment: as above; conditions: Five cell lines viability, CellTiter-Glo ATP luminescence, 48-72 h; max response: active compounds read low
# Summary of the method: as §1
# KB-3-1 = experiment: as above; conditions: Five cell lines viability, CellTiter-Glo ATP luminescence, 48-72 h; max response: active compounds read low
# Summary of the method: as §1
# NIH3T3 = experiment: as above; conditions: Five cell lines viability, CellTiter-Glo ATP luminescence, 48-72 h; max response: active compounds read low
# Summary of the method: as §1
# HACAT [2] = experiment: qHTS assay to identify novel small-molecules to repurpose for Merkel cell carcinoma treatment (AID 1296009); conditions: MCC and control cell lines, CellTiter-Glo viability, 72 h; at 44.8 µM (top of the series) unless noted
# Summary of the method: (§2)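 Cells were incubated with compound for 72 hr at 37 degree celsius before CellTiter-Glo addition. Luminescence was normalized with no-cell wells as full cytotoxicity and DMSO as baseline.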
# JCK = experiment: qHTS profiling for inhibitors of Plasmodium falciparum proliferation (AID 504749); further: potency means the concentration at half of the fitted maximal effect; conditions: P. falciparum in erythrocytes, SYBR Green DNA, 72 h; series mostly up to 28.7 µM
# Summary of the method: (§3)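 Readout was DNA-dye fluorescence from lysed cultures, ex 485/em 535 nm. Parasitized red cells had grown 72 h with compound; data scaled between 0.29 uM artemisinin and DMSO wells and corrected using vehicle-only plates.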
# N140 = experiment: as above; conditions: P. falciparum in erythrocytes, SYBR Green DNA, 72 h; series mostly up to 28.7 µM
# Summary of the method: as §3
# P93_24 = experiment: as above; conditions: P. falciparum in erythrocytes, SYBR Green DNA, 72 h; series mostly up to 28.7 µM
# Summary of the method: as §3
# P94_40 = experiment: as above; conditions: P. falciparum in erythrocytes, SYBR Green DNA, 72 h; series mostly up to 28.7 µM
# Summary of the method: as §3
# PAD = experiment: as above; conditions: P. falciparum in erythrocytes, SYBR Green DNA, 72 h; series mostly up to 28.7 µM
# Summary of the method: as §3
# PC15 = experiment: as above; conditions: P. falciparum in erythrocytes, SYBR Green DNA, 72 h; series mostly up to 28.7 µM
# Summary of the method: as §3
# PC26 = experiment: as above; conditions: P. falciparum in erythrocytes, SYBR Green DNA, 72 h; series mostly up to 28.7 µM
# Summary of the method: as §3
# PC49 = experiment: as above; conditions: P. falciparum in erythrocytes, SYBR Green DNA, 72 h; series mostly up to 28.7 µM
# Summary of the method: as §3
# SC27B = experiment: as above; conditions: P. falciparum in erythrocytes, SYBR Green DNA, 72 h; series mostly up to 28.7 µM
# Summary of the method: as §3
# TAB109 = experiment: as above; conditions: P. falciparum in erythrocytes, SYBR Green DNA, 72 h; series mostly up to 28.7 µM
# Summary of the method: as §3
# TAB113 = experiment: as above; conditions: P. falciparum in erythrocytes, SYBR Green DNA, 72 h; series mostly up to 28.7 µM
# Summary of the method: as §3
# TAB165 = experiment: as above; conditions: P. falciparum in erythrocytes, SYBR Green DNA, 72 h; series mostly up to 28.7 µM
# Summary of the method: as §3
# W2 = experiment: as above; conditions: P. falciparum in erythrocytes, SYBR Green DNA, 72 h; series mostly up to 28.7 µM
# Summary of the method: as §3
# HEK293T = experiment: qHTS assay to identify novel small-molecules to repurpose for Merkel cell carcinoma treatment (AID 1296009); conditions: MCC and control cell lines, CellTiter-Glo viability, 72 h
# Summary of the method: as §2
# Further: nearly all actives have a fitted effect of over 60% in size.
compound,measurement,setting,value
COC(c1ccccc1)(c1ccccc1)[C@H](Oc1nc(C)cc(C)n1)C(=O)O,outcome,CRL-7250,inactive
same,max response,HEK293,-24.1% and 3.62%
same,max response,HaCat [1],-18.5% and -6.09%
same,max response,KB-3-1,0.37%
same,outcome,KB-3-1,inactive
same,max response,NIH3T3,-19.9%
same,outcome,NIH3T3,inactive
NC(=O)c1ccc2[nH]ccc2c1,max response,CRL-7250,-5.07%
same,max response,HEK293,-1.44%
same,max response,HaCat [1],0.172%
same,max response,KB-3-1,5.8%
same,max response,NIH3T3,-9.23%
CCN1CCCC1CNC(=O)c1cc(S(N)(=O)=O)ccc1OC (stereo not given),outcome,CRL-7250,inactive
same,max response,HEK293,-9.26%
same,max response,HaCat [1],2.07%
same,outcome,KB-3-1,inactive
same,max response,NIH3T3,-4.16%
CCOC(=O)[C@H](CCc1ccccc1)N[C@H]1CCc2ccccc2N(CC(=O)O)C1=O,max response,CRL-7250,-7.52%
same,Potency,HEK293,18.7 µM (active)
same,outcome,HaCat [1],inactive
same,max response,KB-3-1,4.39%
same,outcome,HACAT [2],inactive
CNC1CCCN(c2c(F)cc3c(=O)c(C(=O)O)cn(C4CC4)c3c2OC)C1 (stereo not given),Potency,JCK,inactive
same,Potency,N140,inactive
same,Potency,P93_24,inactive
same,Potency,P94_40,inactive
same,Potency,PAD,inactive
same,Potency,PC15,inactive
same,Potency,PC26,inactive
same,Potency,PC49,inactive
same,Potency,SC27B,inactive
same,Potency,TAB109,inactive
same,Potency,TAB113,inactive
same,Potency,TAB165,inactive
same,max response,CRL-7250,-2.7%
same,max response,HEK293,-0.681% and -8.47%
same,max response,HaCat [1],0.986% and -11%
same,outcome,KB-3-1,inactive
same,max response,NIH3T3,-6.02%
same,outcome,NIH3T3,inactive
CC(N)C12CC3CC(CC(C3)C1)C2 (stereo not given),Potency,PAD,inactive
same,Potency,PC15,inactive
same,Potency,PC26,inactive
same,Potency,PC49,inactive
same,Potency,W2,6750 nM (active)
same,max response,CRL-7250,1.82% and 3.28%
same,max response,HEK293,-21.7% and 2.38%
same,max response,HaCat [1],2.96% and 2.31%
same,max response,KB-3-1,16.9% and 3.92%
same,outcome,NIH3T3,inactive
COc1ccc2cc3[n+](cc2c1OC)CCc1cc2c(cc1-3)OCO2,Potency,JCK,3160 nM (active)
same,Potency,N140,1260 nM (active)
same,Potency,P93_24,562 nM (active)
same,Potency,P94_40,447 nM (active)
same,Potency,PAD,1000 nM (active)
same,Potency,PC15,2240 nM (active)
same,Potency,PC26,1900 nM (active)
same,Potency,PC49,2510 nM (active)
same,Potency,SC27B,1260 nM (active)
same,Potency,TAB109,631 nM (active)
same,Potency,TAB113,1000 nM (active)
same,Potency,TAB165,794 nM (active)
same,Potency,W2,601 nM (active)
same,Potency,CRL-7250,1.06 µM (active) and 4.18 µM (active)
same,Potency,HEK293,1.33 µM (active) and 1.05 µM (active)
same,Potency,KB-3-1,20.6 µM (active) and 13.2 µM (active)
same,max response,NIH3T3,-15.5% and -8.88%
CCCCS(=N)(=O)CCC(N)C(=O)O (stereo not given),max response,CRL-7250,-8.66%
same,max response,HEK293,-11.7%
same,outcome,HaCat [1],inactive
same,max response,KB-3-1,-5.13%
same,max response,NIH3T3,-0.0148%
same,outcome,HACAT [2],inactive
O=c1oc2c(O)c(O)cc3c(=O)oc4c(O)c(O)cc1c4c23,Potency,JCK,inactive
same,Potency,PC15,6310 nM (active)
same,Potency,PC49,inactive
same,Potency,TAB165,1410 nM (active)
same,Potency,W2,1900 nM (active)
same,max response,CRL-7250,-1.07%
same,outcome,HEK293,inactive
same,max response,HaCat [1],0.0618% and -16.9%
same,max response,KB-3-1,-24.2% and 0.262%
same,max response,NIH3T3,2.17%
same,outcome,HEK293T; at 17.4 µM (top of the series),inactive
same,outcome,HEK293T; at 44.8 µM (top of the series),inactive
CC(C)OC(=O)C(C(=O)OC(C)C)=C1SC=CS1,Potency,JCK,inactive
same,Potency,N140,inactive
same,Potency,P93_24,inactive
same,Potency,PAD,inactive
same,Potency,PC15,inactive
same,Potency,PC26,inactive
same,Potency,PC49,inactive
same,Potency,SC27B,inactive
same,Potency,TAB109,inactive
same,Potency,TAB113,inactive
same,Potency,TAB165,inactive
same,Potency,W2,inactive
same,outcome,CRL-7250,inactive
same,max response,HaCat [1],-22%
same,outcome,HaCat [1],inactive
same,max response,KB-3-1,13.9%
same,outcome,KB-3-1,inactive
same,max response,NIH3T3,0.152%
same,outcome,NIH3T3,inactive
same,outcome,HACAT [2],inactive
CC(C)NCC(O)c1ccc(NS(C)(=O)=O)cc1 (stereo not given),Potency,JCK,inactive
same,Potency,N140,inactive
same,Potency,P93_24,inactive
same,Potency,P94_40,inactive
same,Potency,PAD,inactive
same,Potency,PC15,inactive
same,Potency,PC26,inactive
same,Potency,PC49,inactive
same,Potency,SC27B,inactive
same,Potency,TAB109,inactive
same,Potency,TAB113,inactive
same,Potency,TAB165,inactive
same,Potency,W2,inactive
same,outcome,CRL-7250,inactive
same,max response,HEK293,0.785%
same,outcome,HaCat [1],inactive
same,max response,KB-3-1,2.03% and 6.79%
same,max response,NIH3T3,4.22%
same,outcome,HACAT [2],inactive
Nc1nc(N)nc(-c2cc(Cl)ccc2Cl)n1,Potency,JCK,inactive
same,Potency,N140,inactive
same,Potency,P93_24,inactive
same,Potency,P94_40,inactive
same,Potency,PAD,inactive
same,Potency,PC15,inactive
same,Potency,PC26,inactive
same,Potency,PC49,inactive
same,Potency,SC27B,inactive
same,Potency,TAB109,inactive
same,Potency,TAB113,inactive
same,Potency,TAB165,inactive
same,Potency,W2,inactive
same,max response,CRL-7250,-4.29% and -4.54%
same,max response,HEK293,-8.28% and -2.53%
same,max response,HaCat [1],-21.1% and 4.26%
same,max response,KB-3-1,-7.71%
same,max response,NIH3T3,-1.04% and -13.6%
C[C@@H]1C[C@H]2[C@@H]3CCC4=CC(=O)C=C[C@]4(C)[C@@]3(Cl)[C@@H](O)C[C@]2(C)[C@@]1(OC(=O)c1ccco1)C(=O)CCl,max response,CRL-7250,-41.7%
same,max response,HaCat [1],-15.9%
same,max response,KB-3-1,4.51% and 5.24%
COc1c(N2CCNC(C)C2)c(F)cc2c(=O)c(C(=O)O)cn(C3CC3)c12 (stereo not given),Potency,JCK,inactive
same,Potency,N140,inactive
same,Potency,P93_24,inactive
same,Potency,P94_40,inactive
same,Potency,PAD,inactive
same,Potency,PC15,inactive
same,Potency,PC26,inactive
same,Potency,PC49,inactive
same,Potency,SC27B,inactive
same,Potency,TAB113,inactive
same,Potency,TAB165,inactive
same,Potency,W2,inactive
same,max response,CRL-7250,-3.69%
same,max response,HEK293,-24.5%
same,outcome,HaCat [1],inactive
same,max response,KB-3-1,0.558%
same,outcome,KB-3-1,inactive
same,max response,NIH3T3,-3.19%
same,outcome,NIH3T3,inactive
same,outcome,HACAT [2],inactive
CCN(CC)CCn1c(=O)c(Cc2ccc(OC)cc2)nc2ccccc21,max response,CRL-7250,-4.28%
same,max response,HaCat [1],-7.99%
same,max response,KB-3-1,-9.16%
same,outcome,KB-3-1,inactive
same,outcome,NIH3T3,inactive
